# Data: the supplement of paper PMC8728848
# Shown is part of a subset that was picked to be rich in the strongest signals.
# Columns and labels:
# Assay in all cases: glycan array binding signal (z-score within array); higher = stronger binding
# Settings in all cases: glycan notation: IUPAC condensed, linker removed
# Fuc(a1-2)Gal(b1-4)Glc6S = biological target: Fuc(a1-2)Gal(b1-4)Glc6S
# Procedure, shortened: (§1)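 Columns mapping to the same glycan were averaged after glycan names were converted to IUPAC-condensed notation. The data come from 3228 arrays in the Consortium for Functional Glycomics database, limited to those with an available protein sequence. Binding is reported as a within-array Z-score averaged across arrays of one protein sequence and across linkers.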
# [1] = biological target: Fuc(a1-2)[GalNAc(a1-3)]Gal(b1-4)[Fuc(a1-3)]GlcNAc
# Procedure, shortened: as §1
# [2] = biological target: Fuc(a1-2)[GalNAc(a1-4)]Gal(b1-4)GlcNAc
# Procedure, shortened: as §1
# [3] = biological target: Fuc(a1-2)[GalNAc(b1-3)]Gal
# Procedure, shortened: as §1
# Gal(a1-3)Gal = biological target: Gal(a1-3)Gal
# Procedure, shortened: as §1
# Gal(a1-3)Gal(b1-4)Glc = biological target: Gal(a1-3)Gal(b1-4)Glc
# Procedure, shortened: as §1
# Gal(a1-4)Gal(b1-4)GlcNAc = biological target: Gal(a1-4)Gal(b1-4)GlcNAc
# Procedure, shortened: as §1
# [4] = biological target: Gal(b1-3)[Fuc(a1-4)]GlcNAc(b1-3)Gal(b1-4)GlcNAc
# Procedure, shortened: as §1
# [5] = biological target: Gal(b1-3)[Fuc(a1-4)]GlcNAc(b1-3)Gal(b1-4)[Fuc(a1-3)]GlcNAc
# Procedure, shortened: as §1
# [6] = biological target: Gal(b1-4)GlcNAc(a1-6)Gal(b1-4)GlcNAc
# Procedure, shortened: as §1
# [7] = biological target: Gal(b1-4)GlcNAc(b1-3)Gal(b1-4)[Fuc(a1-3)]GlcNAc(b1-3)Gal(b1-4)[Fuc(a1-3)]GlcNAc
# Procedure, shortened: as §1
# [8] = biological target: Gal(b1-4)GlcNAc(b1-3)GalNAc
# Procedure, shortened: as §1
# [9] = biological target: Gal(b1-4)GlcNAc(b1-3)[Gal(b1-4)GlcNAc(b1-6)]Gal(b1-4)GlcNAc
# Procedure, shortened: as §1
# [10] = biological target: Gal(b1-4)GlcNAc(b1-6)Gal(b1-4)GlcNAc
# Procedure, shortened: as §1
# GalNAc(a1-3)Gal = biological target: GalNAc(a1-3)Gal
# Procedure, shortened: as §1
# GalNAc(b1-3)Gal = biological target: GalNAc(b1-3)Gal
# Procedure, shortened: as §1
# [11] = biological target: GalNAc(b1-3)Gal(a1-4)Gal(b1-4)GlcNAc
# Procedure, shortened: as §1
# GalNAc(b1-3)GalNAc = biological target: GalNAc(b1-3)GalNAc
# Procedure, shortened: as §1
# [12] = biological target: GlcNAc(b1-3)Gal(b1-4)GlcNAc
# Procedure, shortened: as §1
# [13] = biological target: Man(a1-2)Man(a1-2)Man(a1-6)[Man(a1-3)]Man
# Procedure, shortened: as §1
# Man(a1-2)Man(a1-3)Man = biological target: Man(a1-2)Man(a1-3)Man
# Procedure, shortened: as §1
# [14] = biological target: Man(a1-2)Man(a1-3)[Man(a1-6)]Man(a1-6)[Man(a1-2)Man(a1-3)]Man(b1-4)GlcNAc(b1-4)GlcNAc
# Procedure, shortened: as §1
# [15] = biological target: Neu5Ac(a2-3)Gal(b1-3)[Fuc(a1-4)]GlcNAc
# Procedure, shortened: as §1
# [16] = biological target: Neu5Ac(a2-3)Gal6S(b1-4)GlcNAc
# Procedure, shortened: as §1
# [17] = biological target: Neu5Ac(a2-3)GalNAc(b1-4)GlcNAc
# Procedure, shortened: as §1
# [18] = biological target: Neu5Ac(a2-6)Gal(b1-4)GlcNAc6S
# Procedure, shortened: as §1
# [19] = biological target: Neu5Ac(a2-8)Neu5Ac(a2-8)Neu5Ac(a2-8)Neu5Ac(a2-3)[GalNAc(b1-4)]Gal(b1-4)Glc
# Procedure, shortened: as §1
binder,measurement,setting,value
CBM32-5 (Clostridium perfringens) (protein) MGSSHHHHHHSSGLVPRGSHMASALPQGNMKATATSEHPDVGNEGLAKFAIDGKENTIWHTKYNPVEELPQSITLELGGSYEINKFTYLPRSGAKNGNITKYELHVSEDGNNFRKISEGNWDDSGSLKTLKFNSTKATHVKLVALEGVGGFASAAELNVFA,glycan array binding signal (z-score),Fuc(a1-2)Gal(b1-4)Glc6S,-0.037
same,glycan array binding signal (z-score),[1],-0.639
same,glycan array binding signal (z-score),[2],9.74
same,glycan array binding signal (z-score),[3],6.11
same,glycan array binding signal (z-score),Gal(a1-3)Gal,-0.718
same,glycan array binding signal (z-score),Gal(a1-3)Gal(b1-4)Glc,2.12
same,glycan array binding signal (z-score),Gal(a1-4)Gal(b1-4)GlcNAc,0.124
same,glycan array binding signal (z-score),[4],-0.65
same,glycan array binding signal (z-score),[5],-0.543
same,glycan array binding signal (z-score),[6],0.343
same,glycan array binding signal (z-score),[7],-0.59
same,glycan array binding signal (z-score),[8],0.285
same,glycan array binding signal (z-score),[9],3.1
same,glycan array binding signal (z-score),[10],0.749
same,glycan array binding signal (z-score),GalNAc(a1-3)Gal,2.91
same,glycan array binding signal (z-score),GalNAc(b1-3)Gal,4.11
same,glycan array binding signal (z-score),[11],1.22
same,glycan array binding signal (z-score),GalNAc(b1-3)GalNAc,0.845
same,glycan array binding signal (z-score),[12],-0.249
same,glycan array binding signal (z-score),[13],-0.584
same,glycan array binding signal (z-score),Man(a1-2)Man(a1-3)Man,-0.091
same,glycan array binding signal (z-score),[14],-0.536
same,glycan array binding signal (z-score),[15],-0.236
same,glycan array binding signal (z-score),[16],-0.395
same,glycan array binding signal (z-score),[17],-0.526
same,glycan array binding signal (z-score),[18],-0.183
same,glycan array binding signal (z-score),[19],-0.621
